The campaign covered roughly 340,000 compounds. About 3,400 (1%) were called active. The sample holds actives, similar compounds and a random draw of the others, so the mix is not that of the screen. Values without a mark were called inactive.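 Rule for the calls: active = inhibition above the mean over all tested compounds plus 3 SD (cut at about 4.2% in these data); inactive = the rest.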

The target in the experiment is Nuclear receptor subfamily 0 group B member 1 (Homo sapiens) (UniProt P51843). Put plainly: DAX1 (NR0B1) inhibitors, primary screen, cell-based, HEK293, Gal4-DAX1, luciferase luminescence (AID 504766).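 Note: 0% = DAX1-transfected cells with DMSO and 100% = empty-vector control cells with DMSO; inhibition shows as a rise in luminescence from relieved DAX1 repression.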 The conditions noted are these: HEK293 Gal4-DAX1 luciferase reporter, at 6.75 µM, hits give high values. In general terms: Reporter assays use an easily measured gene product as a stand-in for the process of interest.
Chain of Nuclear receptor subfamily 0 group B member 1 (Homo sapiens) (P51843 207-470 limits assumed): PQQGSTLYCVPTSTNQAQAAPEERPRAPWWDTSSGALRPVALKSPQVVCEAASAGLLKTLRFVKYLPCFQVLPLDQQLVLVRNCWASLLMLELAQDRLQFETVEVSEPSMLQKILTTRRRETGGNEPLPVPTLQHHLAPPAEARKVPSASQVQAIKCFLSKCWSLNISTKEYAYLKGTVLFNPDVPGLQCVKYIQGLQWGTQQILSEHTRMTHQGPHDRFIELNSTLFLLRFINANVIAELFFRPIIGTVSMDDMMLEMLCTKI
For the compound `Cc1cc(Cl)ccc1C(=O)C1CCCN(C(=O)c2ccc3c(c2)OCO3)C1` (stereo unspecified), the inhibition is 0.21%.

As for `CCOC(=O)C(C(=O)c1ccccc1)C(c1ccccc1)c1nccc2ccccc12` (stereo unspecified), the inhibition is -0.83%.

Consider `CCC(=O)N1c2ccccc2NC2=C(C(=O)CCC2)C1c1ccco1` (stereo unspecified), for which the inhibition is -0.14%.

For `C[C@H](CO)N1C[C@H](C)[C@@H](CN(C)C(=O)c2cnccn2)Oc2ncc(Br)cc2C1=O`, the inhibition is -0.09%.

As for `Cc1occc1-c1nnc(SCC(=O)NC2CCCCC2)o1`, the inhibition was 0.12%.

Regarding `CCOC(=O)C[C@H]1c2ccc(C(F)(F)F)cc2S(=O)(=O)N1c1ccccc1`, the inhibition is 0.49%.

Turning to `COc1ccc(-c2ccc(CN3C(CC(C)C)C(=O)N(Cc4cn(CC5CCCCC5)nn4)CCS3(=O)=O)cc2)cc1` (stereo unspecified), the inhibition was 1.23%.

Regarding `CCn1nnnc1SCC(=O)c1ccc(C)cc1C`, the inhibition is -0.2%.

In the case of `N#CCCN1CCN(S(=O)(=O)c2ccc(S(=O)(=O)NC3CC3)cc2)CC1`, the inhibition was -1.02%.

For the compound `CCN(CC)CCNc1ccc(Cl)cc1[N+](=O)[O-]`, the inhibition is 0.15%.

As for `COc1cccc(/C=C2\SC(=S)N(CCCC(=O)N3CCOCC3)C2=O)c1`, the inhibition was -0.53%.

Regarding `Cn1c(COc2ccc(Cl)cc2)nc2ccccc2c1=O`, the inhibition was 0.73%.

With `CCCCCCN1C[C@H](O)[C@@H](n2cc(C3CC3)nn2)C[C@@H]1c1ccc(Cl)cc1`, the inhibition is -0.34%.

On to `COc1cc2nnn(-c3ccncc3)c2cc1OC`, for which the inhibition was 1.02%.

For the compound `COc1cccc(OC)c1C(=O)N1CCN(Cc2ccccc2F)CC1`, the inhibition was 2.65%.

As for `COc1ccc(C2Nc3ccccc3C(=O)N2c2ccc(Cl)cc2)cc1Cn1cc([N+](=O)[O-])cn1` (stereo unspecified), the inhibition was 4.6% (active).

Turning to `CC1CCCC(C)N1C(=O)COC(=O)c1ccccc1C(=O)c1ccccc1` (stereo unspecified), the inhibition was 1.22%.

Take `Cc1ccc([C@H]2C[C@H](O)[C@@H](n3cc(COC(=O)c4ccccc4)nn3)CN2CC2CCCCC2)cc1`: the inhibition was 2.07%.

As to `Cc1ccc(C(=O)O/N=C(\N)c2ccccn2)cc1Cl`, the inhibition is -3.11%.

Take `C[C@H]1NS(=O)(=O)c2cc(Cl)ccc2O[C@@H]1c1ccccc1`: the inhibition is -0.34%.

Consider `CC(=O)OC(C)C[N+](C)(C)C` (stereo unspecified), for which the inhibition is 1.03%.

Take `CCc1ccc(C(=O)NN=C2CCCCCC2)s1`: the inhibition is 1.24%.

Consider `COc1ccc(OC)c(C(=O)NC2CCCc3c2cnn3-c2cc(C)cc(C)c2)c1` (stereo unspecified), for which the inhibition was -1.87%.

As to `COc1ccc(-c2nnc(SC(C)C#N)o2)cc1` (stereo unspecified), the inhibition was 4.68% (active).

For `O=[N+]([O-])c1ccc(C=NN=Cc2ccc([N+](=O)[O-])cc2)cc1`, the inhibition is 0.89%.

Turning to `CCC(=O)NC(=Nc1nc2ccccc2s1)NC(=O)CC`, the inhibition was 6.2% (active).

With `Cc1ccc(S(=O)(=O)N2C[C@H]3C(=O)C[C@@H](c4cccc5ccccc45)N(S(=O)(=O)c4ccc(C)cc4)[C@H]3C[C@H]2c2ccc(Cl)cc2)cc1`, the inhibition was -0.08%.

On to `O=C(COC(=O)c1ccc(O)cc1O)c1ccc2c(c1)OCCO2`, for which the inhibition was -0.46%.

Take `O=C(c1cc(S(=O)(=O)N2CCOCC2)ccc1Cl)N1CCOCC1`: the inhibition is 0.61%.

For the compound `CN(CC(=O)O)C(=O)c1ccccc1`, the inhibition is 5.67% (active).

`Cc1nnc(SC(C)C(=O)c2c[nH]c3ccccc23)n1C1CC1` (stereo unspecified): the inhibition is 0.71%.

Regarding `CCCCCCC(=O)Nc1nc(C)c(-c2csc(Nc3cccc(OC)c3)n2)s1`, the inhibition is 1.39%.

With `O=C(CCC(=O)N1CCN(S(=O)(=O)c2ccccc2)CC1)NC1CCCc2ccccc21` (stereo unspecified), the inhibition was 0.76%.

As to `COc1ccc(NC(=O)N(C)C[C@@H]2OCc3cn(nn3)CCCC(=O)N([C@H](C)CO)C[C@H]2C)c(OC)c1`, the inhibition is -0.22%.

In the case of `COC(=O)C(C)NC(=O)COc1ccc2ccccc2c1` (stereo unspecified), the inhibition was 4.35% (active).

`N#C/C=C1\Sc2ccccc2C(=O)N1CC(=O)N1CCN(S(=O)(=O)c2ccccc2)CC1`: the inhibition is 4.84% (active).

As for `CC1(C)CC(=O)C(CC(=O)N2CCC(Cc3ccccc3)CC2)C(=O)C1`, the inhibition is 3.82%.

`O=C(Nc1ccc2oc(-c3ccccc3F)nc2c1)c1ccco1`: the inhibition is 2.35%.

In the case of `CN(C)/C=C(/C(=O)c1ccc(F)cc1)S(=O)(=O)c1ccc(F)cc1`, the inhibition is 7.15% (active).

Turning to `O=C(c1ncn2c1c(=O)[nH]c1ccccc12)N1CCc2ccccc2C1`, the inhibition was -0.1%.

On to `Cc1ccc(S(=O)(=O)NN=C2CC(C)(C)CC(=O)C2(C)C)cc1`, for which the inhibition is 1.47%.

Turning to `CCn1c(CN2C(=O)CSc3ccccc32)n[nH]c1=S`, the inhibition was 7.22% (active).

In the case of `O=C(c1ccc(F)cc1)n1cc(C(=S)N2CCOCC2)c2ccccc21`, the inhibition is 1.01%.

Consider `COc1ccc(NC(=O)C(Br)C(C)C)cc1` (stereo unspecified), for which the inhibition is 1.41%.

`O=C(CN1CCN(C(=O)c2ccco2)CC1)Nc1ccc(Cl)c(C(F)(F)F)c1`: the inhibition is -0.99%.

As to `S=C(NN=Cc1ccccn1)Nc1ccccn1`, the inhibition is -4.47%.

Regarding `CCN(CC)C(=O)Oc1ccc(Br)cc1C(=O)Nc1ccc(F)c(Cl)c1`, the inhibition was 4.68% (active).

In the case of `CC(C)c1ccc(C=NNc2ccc([N+](=O)[O-])cn2)cc1`, the inhibition was 4.47% (active).

Take `Cc1cc2[nH]ncc2cc1NC(=S)NC(=O)c1ccccc1`: the inhibition is 5.71% (active).

On to `Cc1cc(OCc2cc(C(=O)NCc3cc(C(C)C)no3)no2)cc(C)c1Cl`, for which the inhibition was 7.06% (active).

Turning to `CCOC(OCC)c1ccc(/C=C\c2nccc(N)n2)cc1`, the inhibition was 4.34% (active).

Regarding `CCN(Cc1ccncc1)C(=S)Nc1ccccc1C`, the inhibition was 0.81%.

As to `O=[N+]([O-])c1ccc2oc(-c3cccc(O)c3)nc2c1`, the inhibition is 0.69%.

With `COCCCn1c(=O)/c(=C/c2ccccc2OC(C)C)s/c1=C(\C#N)C(=O)Nc1ccc(C(=O)O)cc1`, the inhibition is 1.28%.

In the case of `Cc1ccc2cccc([N+](=O)[O-])c2n1`, the inhibition is 0.58%.

As for `Nc1ccc2nn(-c3ccc(Cl)cc3)nc2c1`, the inhibition was 5.29% (active).

For the compound `COc1cc(SC)ccc1C(=O)N(Cc1ccccc1)c1ccccc1`, the inhibition is -0.88%.

Take `C/C(=N\NC(=S)NC1CCCCC1)c1ccc(C)o1`: the inhibition was 0.98%.

Regarding `O=C1CC(c2ccccc2)CC(O)=C1C=NCCN1CCOCC1` (stereo unspecified), the inhibition is -0.18%.

For `COc1ccccc1N1CCN(/N=C\C(Br)=C\c2ccccc2)CC1`, the inhibition was -0.74%.

Regarding `CC(=O)c1ccc(S(=O)(=O)NCc2nnnn2-c2ccccc2)cc1`, the inhibition was 0.03%.

Regarding `CC(=O)c1ccc(Oc2cc(C)nc(-n3nc(C)cc3C)n2)cc1`, the inhibition was 0.1%.

On to `CC(C)CC1C(=O)N(Cc2cn(CC3CCCCC3)nn2)CCS(=O)(=O)N1Cc1ccc(-c2ccc(Cl)cc2)cc1` (stereo unspecified), for which the inhibition is 0.42%.

For `N#CCSc1ccccc1NC(=O)CN1C(=O)NC(CCc2ccccc2)C1=O` (stereo unspecified), the inhibition was 2.57%.

On to `CC(=O)c1ccccc1NC(=O)COC(=O)C1COc2ccccc2O1` (stereo unspecified), for which the inhibition was 0.71%.

On to `O=C1NC(Cc2ccccc2)c2nc3ccc(Br)cc3c(=O)n2-c2cc3ccccc3cc21` (stereo unspecified), for which the inhibition was 0.19%.

Turning to `Cc1noc(C)c1S(=O)(=O)N(C)C[C@H]1OCCCC[C@@H](C)Oc2ccc(NC(=O)CCCN(C)C)cc2C(=O)N([C@H](C)CO)C[C@@H]1C`, the inhibition is 0.48%.

As to `Cc1cc2cc3n(c2nn1)N=C(Cl)CC3`, the inhibition is 1.28%.

Take `O=C(NCCOc1ccccc1)N1[C@H]2CC[C@@H]1C=C(c1ccc(F)cc1OCc1ccccc1)C2`: the inhibition was 0.36%.

Take `Cc1ccc([C@H]2N[C@]3(CCCN(CC4CCCCC4)C3=O)[C@H]3C(=O)N(Cc4ccccc4)C(=O)[C@@H]23)cc1`: the inhibition is -0.61%.

For `CC(=NNC(N)=O)C1CC2CCC1CC2` (stereo unspecified), the inhibition was 0.34%.

Consider `Cc1ccc(-c2ccc(CN3C(C(C)C)C(=O)N(Cc4cn(CCC5OCCCO5)nn4)CCS3(=O)=O)cc2)cc1` (stereo unspecified), for which the inhibition is -0.79%.

For `CCCCCCOC(=O)NCC(O)c1ccccc1` (stereo unspecified), the inhibition was 4.4% (active).

As to `CC(=O)OCC(COC(C)=O)OC(C)=O`, the inhibition was -0.24%.

For the compound `Cc1nn(CC(=O)N2CCCCC2)c(=O)c2nn(-c3ccccc3)c(C)c12`, the inhibition is 0.17%.

Take `CC1(C)C2CCC1(C)C(OC(=O)c1ccc(O)cc1)C2` (stereo unspecified): the inhibition is 4.45% (active).

For `COc1ccc(CN2C(=O)C(CC(=O)NCc3cccc4ccccc34)CC(C(=O)N3CCOCC3)=C2C)cc1` (stereo unspecified), the inhibition is 0.04%.

In the case of `CC(C)CC1C(=O)N(Cc2cn(Cc3ccco3)nn2)CCS(=O)(=O)N1Cc1ccc(-c2ccc(Cl)c(Cl)c2)cc1` (stereo unspecified), the inhibition is -1.34%.

For the compound `O=[N+]([O-])c1ccc2c(c1)C(O)n1nc(-c3ccccc3)nc1S2` (stereo unspecified), the inhibition is 6.7% (active).

In the case of `CCOc1ccc(NC(=O)c2cc(C)nc3ccccc23)cc1`, the inhibition was 0.49%.

Regarding `CNC(=O)C[C@H]1C(=O)N(c2ccc(OC)cc2)C[C@@H]1Cc1ccccc1`, the inhibition was 0.14%.

In the case of `COc1ccc(Cl)cc1NC(=O)CN(C)C(=O)c1cn(-c2ccccc2)nc1-c1cccs1`, the inhibition is -0.65%.

As for `O=C(Nc1sc2c(c1C(=O)O)CCC2)c1ccccc1F`, the inhibition is 0.36%.

For `COc1ccc(/C=C2\N=C3CCCN3C2=O)cc1`, the inhibition was 4.84% (active).

Turning to `O=C(Cc1ccc([N+](=O)[O-])cc1)NCCS(=O)(=O)N1CCN(c2ccccc2)CC1`, the inhibition is -0.22%.

As for `Cc1nnc(SCc2nc3ccccc3nc2C)s1`, the inhibition is 0.55%.

With `C[C@@H]1CN([C@@H](C)CO)C(=O)c2cc(Br)cnc2O[C@@H]1CN(C)C(=O)C1CCCCC1`, the inhibition is 1.82%.

As for `O=S1(=O)CCN(Cc2ccccc2Cl)CC1`, the inhibition is 0.98%.

On to `COc1ccc(C(=O)NCC2CCCO2)cc1S(=O)(=O)NCc1ccc(Cl)cc1` (stereo unspecified), for which the inhibition is 0%.

In the case of `O=C(CN1C(=O)NC2(CCCCCC2)C1=O)NCc1ccc(F)cc1`, the inhibition is -0.55%.

Consider `Cc1cc2ccccc2n1CCNC(=O)COc1ccc2ccccc2c1`, for which the inhibition was -0.5%.

As usually defined, the inhibition is the change of the read-out against control, counted positive when it falls.
